Structures are written as SMILES. Out of some 52,000 compounds screened, about 4,300 (8.3%) were called active. No stated cut-off is given here; in the data, active means survival mostly below about 52% (no sharp cut-off); inactive means mostly above about 56%. The sample as a whole holds a higher share of actives than the screen did.

This assay concerns DeltatarO mutant. The experiment in a line: S. aureus survival, RN4220 and DeltatarO strains – OD600, teichoic acid synthesis inhibitors, primary screen (AID 463173). Particulars: S. aureus RN4220 wild type/DeltatarO growth, OD600, 18 h, active compounds read low, screened at 18.75 µg/mL (by protocol).
Regarding `CCOc1cc(-c2nc(-c3ccc(-c4ccc(OC)cc4)nc3OC)no2)cc(OCC)c1OCC`, the survival was 75% (inactive).
For `Cc1oc2ncn(CC(C)C)c(=O)c2c1C(=O)NCCCN1CCCCC1`, the survival is 101% (inactive).
Under `Cc1ccccc1C(=O)Nc1nnc(S(=O)(=O)N(C)Cc2ccc(Cl)cc2)s1` stands 102% (inactive); under `COc1ccc(N(CC(=O)Nc2cc(Cl)ccc2C)S(=O)(=O)c2c(C)noc2C)cc1`, 51% (inactive).
Turning to `COc1ccc(Cn2c(C(=O)O)c(CNC3CCC(C)CC3)c3ccc(C)cc32)cc1` (stereo unspecified), the survival is 115% (inactive).
Regarding `CCOc1ccc(C2Nc3ccccc3-c3nnc(SCc4ccccc4)nc3O2)cc1OC` (stereo unspecified), the survival is 50% (inactive).
For the compound `COC(=O)c1cc2c(ccn2-c2ccc(F)cc2)n1CC(=O)N1CCCCC1`, the survival is 97% (inactive).
`Cc1ccc(C)c(CN2C(=O)c3ccccc3S(=O)(=O)c3ccc(C(=O)N4CCN(c5ccccc5F)CC4)cc32)c1`: the survival is 79% (inactive).
In the case of `O=C(CSc1nc(-c2cccc(Cl)c2)nc2cc(=O)[nH]n12)Nc1ccccc1` it was 71% (inactive).
As for `Cc1cccc(C(=O)Nc2nnc(S(=O)(=O)N3c4ccccc4CC3C)s2)c1` (stereo unspecified), the survival was 16% (active).
On to `COC(C(=O)Nc1ccc2c(c1)OCCO2)c1ccccc1` (stereo unspecified), for which the survival is 87% (inactive).
In the case of `COc1ccc(NC(=O)Cn2c(=O)n(-c3ccccc3)c(=O)c3c4c(sc32)CCCC4)cc1`, the survival is 98% (inactive).
Take `CCc1ccc(CN(Cc2ccco2)C(=O)c2cc(-c3ccc(Cl)cc3)on2)cc1`: the survival is 75% (inactive).
In the case of `COc1ccc(/C=C/C(=O)Nc2nc3n(n2)C(c2ccc(F)cc2)C=C(c2ccccc2)N3)cc1` (stereo unspecified), the survival is 42% (active).
For `Cc1ccc(C(=O)c2oc3ccccc3c2NC(=O)COc2ccccc2C)cc1`, the survival is 95% (inactive).
Under `COC(=O)C(C)n1cnc2sc3c(c2c1=O)CCCC3` (stereo unspecified) stands 92% (inactive); under `COc1ccc2c(c1)c(=O)c(C(=O)c1ccc(C)c(C)c1)cn2CC(=O)Nc1ccc2c(c1)OCCO2`, 76% (inactive).
On to `COC(=O)c1cc2sccc2n1CC(=O)Nc1ccc(OC)c(OC)c1`, for which the survival was 86% (inactive).
Under `COCCCNC(=O)c1sc2nc3n(c(=O)c2c1C)CCC3` stands 91% (inactive); under `COc1ccc(C2CC(=O)c3cc(-c4nc(-c5cccc([N+](=O)[O-])c5)cs4)c(=O)n(-c4ccc(OC)cc4)c3C2)cc1` (stereo unspecified), 57% (inactive).
Under `Cc1cccc(Cn2cc(S(=O)(=O)c3cccc(Cl)c3)c(=O)c3cc(F)c(N4CCOCC4)cc32)c1` stands 85% (inactive); under `Cc1ccc2nc(/C(C#N)=C/c3ccc(-c4cccc(Cl)c4)o3)[nH]c2c1`, 6% (active); under `CCOC(=O)c1c(-c2cccs2)csc1NC(C)=O`, 69% (inactive).
`COC(=O)c1ccc(NC(=O)CN2CCCN(Cc3ccc(Cl)cc3)S2(=O)=O)cc1`: the survival was 94% (inactive).
As to `Cc1ccc(NC(=O)Cn2nc(C(F)(F)F)c3c2CCCC3)cc1`, the survival is 120% (inactive).
With `Cc1cccc(CSc2ncc(Cl)c(C(=O)Nc3sc4c(c3C(N)=O)CCCC4)n2)c1`, the survival is 112% (inactive).
In the case of `CCN(c1cccc(C)c1)S(=O)(=O)c1ccc2[nH]cc(C(=O)NCCCOC)c(=O)c2c1`, the survival is 67% (inactive).
Regarding `Oc1ccc(Br)cc1C1CC(c2ccccc2)=NC(c2ccco2)N1` (stereo unspecified), the survival was 1% (active).
With `COc1ccc(-c2nc3n(c2NC(C)(C)C)CCN(C(=O)Cc2ccccc2F)C3)cc1`, the survival is 88% (inactive).
Under `Fc1ccc(NCc2nc3ccccc3n2CCOc2ccccc2Cl)cc1` stands 91% (inactive); under `CNC(=O)C1CCC(Cn2c(=O)[nH]c3ccsc3c2=O)CC1` (stereo unspecified), 99% (inactive); under `Cc1ccccc1N(C)S(=O)(=O)c1nnc(NC(=O)c2ccccc2F)s1`, 27% (active).
Regarding `COc1ccc(-c2csc3ncnc(Nc4ccc(OC)cc4OC)c23)cc1`, the survival was 64% (inactive).
On to `Cc1ccc(C)c(NS(=O)(=O)c2cc3c(cc2Cl)NC(=O)CO3)c1`, for which the survival was 85% (inactive).
Under `COc1cc(C2C(C(=O)c3ccco3)=C(O)C(=O)N2CCc2ccccc2)ccc1O` (stereo unspecified) stands 86% (inactive); under `O=C(Nc1ccc(F)c(F)c1)c1cc(S(=O)(=O)NC2CCCCCC2)ccc1F`, 54% (inactive); under `CCCc1cc(=O)[nH]c(Nc2cccc(Cl)c2Cl)n1`, 68% (inactive).
On to `CCc1cccc(C)c1Nc1c(-c2cccs2)nc2ncccn12`, for which the survival was 73% (inactive).
Consider `CC(=O)c1cc(-c2ccc(F)cc2)n(CC(=O)NC2CCC(C)CC2)c1C` (stereo unspecified), for which the survival was 67% (inactive).
Turning to `COc1ccc(CN2COc3ccc4c(-c5ccc(OC)cc5)cc(=O)oc4c3C2)cc1`, the survival is 65% (inactive).
As for `CCOC(=O)c1ccccc1NC(=O)Nc1cc2c(cc1N1CCCCC1)n(C)c(=O)n2C`, the survival was 76% (inactive).
With `CCCCN(C)CC(O)Cn1cc(/C=C/C(=O)c2ccc(OC)c(OC)c2)c2ccccc21` (stereo unspecified), the survival was 67% (inactive).
Regarding `CCOC(=O)C1=C(CN2CCN(c3ccccc3OC)CC2)NC(=O)NC1c1ccccc1` (stereo unspecified), the survival was 70% (inactive).
Under `CN(C1CCCCC1)S(=O)(=O)c1ccc(F)c(C(=O)Nc2ccc(C(F)(F)F)cc2)c1` stands 83% (inactive); under `Cc1cccc(-c2nc3c(cnn3-c3ccccc3)c(=O)n2-c2cccc(Cl)c2)c1`, 44% (active); under `CCOC(=O)CN1C(=O)N(c2ccc(C)c(C)c2)S(=O)(=O)c2ccccc21`, 80% (inactive).
For `Cc1cccc(C)c1Nc1c(-c2cccs2)nc2ncccn12`, the survival is 76% (inactive).
With `CCOC(=O)C1=CN(O)/C(=C\N=O)C=C1`, the survival was 78% (inactive).
With `O=S(=O)(c1ccc(Cl)cc1)c1nc(-c2ccco2)oc1SCc1ccccc1F`, the survival is 62% (inactive).
Take `O=C(c1ccccc1)n1nc(-c2ccccc2)nc1NCc1ccc(F)cc1`: the survival was 12% (active).
Consider `CC(C)c1ccc(NC(=O)CN2CCC(n3nnc4ccccc43)CC2)cc1`, for which the survival was 69% (inactive).
Take `CC(=O)c1ccc(NC(=O)c2nc(-c3ccccc3)n(-c3ccccc3Cl)n2)cc1`: the survival was 64% (inactive).
With `COCc1oc2ccc(NS(=O)(=O)c3ccc(C)cc3)cc2c1C(=O)OC`, the survival was 60% (inactive).
For the compound `COc1cc(C(=O)Nc2ccc3oc(-c4ccccc4)nc3c2)cc(OC)c1OC`, the survival was 51% (inactive).
In the case of `O=C(CCS(=O)(=O)c1nc(-c2cccs2)cc(C(F)(F)F)n1)Nc1cc(Br)ccc1O` it was 15% (active); in that of `O=c1ccc(-c2ccccc2)nn1Cc1ccc(F)cc1Cl`, 49% (inactive); in that of `COc1ccc(NC(=O)c2c(NC(=O)COc3ccccc3)sc3c2CCCCC3)cc1`, 72% (inactive).
Turning to `CCCS(=O)(=O)N1CC(=O)N(c2cccc(Cl)c2C)C(C)(C(=O)NC2CCCC2)C1` (stereo unspecified), the survival was 99% (inactive).
Under `CCCCc1nn2c(C)c(-c3ccc(OCC)cc3)nc2s1` stands 103% (inactive); under `COC(=O)c1cc(S(=O)(=O)NCC2CCN(Cc3cccc(F)c3)CC2)cn1C`, 122% (inactive); under `COc1ccccc1NC(=O)N(Cc1cc2c(C)ccc(C)c2[nH]c1=O)CC1CCCO1` (stereo unspecified), 94% (inactive).
Consider `CSc1ccc(CCNC(=O)CCn2c(=O)c3cccn3c3ccc(F)cc32)cc1`, for which the survival was 48% (inactive).
In the case of `O=C(Nc1ccccc1C(=O)OCc1cc(=O)n2c3c(sc2n1)CCCC3)c1cccc(Cl)c1`, the survival was 69% (inactive).
On to `Oc1ccc(-c2nc3ccc(Cl)cn3c2Nc2ccc3c(c2)OCO3)cc1`, for which the survival was 106% (inactive).
Under `Cc1ccc(-c2nn(CC(=O)NC3CCCCC3)c3c2cnc2ccc(F)cc23)cc1C` stands 0% (active).
On to `CC1(C)c2ssc(=S)c2-c2ccccc2N1C(=O)CSC#N`, for which the survival was 106% (inactive).
Turning to `COc1ccccc1N(CC(=O)NCCSCc1ccccc1)S(=O)(=O)c1ccc(C)cc1`, the survival was 41% (active).
Turning to `CCCNC(=O)C(C)n1nc(C)c2c(C)n(-c3ccccc3)nc2c1=O` (stereo unspecified), the survival is 102% (inactive).
Take `COCCn1c(SCC(=O)c2c[nH]c3ccccc23)nc2cc(C(=O)NCC(C)C)ccc2c1=O`: the survival is 100% (inactive).
`CCc1ccccc1NC(=O)CSc1nnc(COc2ccccc2Cl)o1`: the survival was 66% (inactive).
`Cc1ccc(CCNC(=O)c2ccc(CS(=O)(=O)Cc3ccccc3F)o2)cc1`: the survival was 72% (inactive).
As to `Fc1ccccc1Oc1ncnc2c1oc1ccccc12`, the survival is 37% (active).
In the case of `COc1ccc(Br)cc1CNC(=O)CCSCc1ccc(Cl)cc1`, the survival is 73% (inactive).
Turning to `Cc1cc(=O)oc2cc(OCC(=O)NCc3ccco3)ccc12`, the survival is 74% (inactive).
`CN(C(=O)CSc1nc2ccc(NC(=O)COc3ccc(Cl)cc3)cc2s1)c1ccccc1`: the survival was 72% (inactive).
`COc1ccc(OC)c(NC(=O)CCCc2nnc3n(C(C)C)c(=O)c4sccc4n23)c1`: the survival is 74% (inactive).
Regarding `COc1ccc(-c2nsc(NC(=O)C(C)Oc3ccc(Cl)c(C)c3)n2)cc1` (stereo unspecified), the survival is 45% (active).
Turning to `C/C(=N\N=C1/NC(=O)C(CC(=O)O)S1)c1ccc(C)o1` (stereo unspecified), the survival is 101% (inactive).
Consider `Cc1ccccc1OCC(=O)Nc1sc2c(c1C(=O)OC(C)C)CCCC2`, for which the survival was 77% (inactive).
In the case of `Cn1c(C(=O)NCCc2ccccc2)cc2cc(S(=O)(=O)N3CCCCC3)ccc21` it was 94% (inactive); in that of `Cc1ccc(NC(=O)c2nc(S(C)(=O)=O)ncc2N(Cc2ccco2)Cc2ccco2)cc1`, 44% (inactive).
Under `Cc1ccc2oc(C(=O)N(Cc3ccc(N(C)C)cc3)CC3CCCO3)c(C)c2c1` (stereo unspecified) stands 93% (inactive); under `COc1ccc(Nc2nc(-c3ccc(C)cc3)nc3ccccc23)c(OC)c1`, 75% (inactive); under `CSc1nnc2n(-c3cccc(C)c3)c(=O)c3c4c(sc3n12)CCCC4`, 66% (inactive).
Under `O=C1CCc2cc(S(=O)(=O)NC(C(=O)Nc3ccc(F)cc3)c3ccccc3)ccc2N1` (stereo unspecified) stands 100% (inactive).
As to `Nc1nc2nc(-c3ccccc3)cc(=O)n2[nH]1`, the survival was 84% (inactive).
Take `CCc1ccccc1NC(=O)N1CCC(CN2CCc3ccccc3C2)CC1`: the survival was 76% (inactive).
For the compound `CC(=O)c1cccc(NC(=O)c2nc(-c3ccc(C)cc3)n3c2CCCCC3)c1`, the survival is 34% (active).
Take `Cc1ccc(-c2nc(S(=O)(=O)c3ccc(Cl)cc3)c(N3CCCCC3)o2)cc1`: the survival is 11% (active).
Consider `O=C(NC1CCCCC1)c1ccc2c(c1)N(Cc1ccccc1)C(=O)c1ccccc1S2`, for which the survival was 46% (active).
Consider `Cc1ccc2[nH]c3c(=O)n(CC(=O)N(C)c4cc(Cl)ccc4C)ncc3c2c1`, for which the survival is 89% (inactive).

Source of the values: PubChem BioAssay AID463173 (ICCB-Longwood Screening Facility, Harvard Medical School, 2010).
